# A selection: hits, their analogues and other compounds. The true share with any hit is near 1.5%.
# ABHD5-PLIN5 inh = inhibitors of human ABHD5-perilipin-5 interaction; inhibition, % at 4 µM; Split G. princeps luciferase complementation, luminescence, 4 h; Q00G26+Q8WTS1; 360,000 compounds, 0.78% hits;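 active = inhibition above the mean inhibition across every tested compound plus 3 SD, cut at about 22% in these data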
# Target sequence (Q00G26 whole entry, looked up): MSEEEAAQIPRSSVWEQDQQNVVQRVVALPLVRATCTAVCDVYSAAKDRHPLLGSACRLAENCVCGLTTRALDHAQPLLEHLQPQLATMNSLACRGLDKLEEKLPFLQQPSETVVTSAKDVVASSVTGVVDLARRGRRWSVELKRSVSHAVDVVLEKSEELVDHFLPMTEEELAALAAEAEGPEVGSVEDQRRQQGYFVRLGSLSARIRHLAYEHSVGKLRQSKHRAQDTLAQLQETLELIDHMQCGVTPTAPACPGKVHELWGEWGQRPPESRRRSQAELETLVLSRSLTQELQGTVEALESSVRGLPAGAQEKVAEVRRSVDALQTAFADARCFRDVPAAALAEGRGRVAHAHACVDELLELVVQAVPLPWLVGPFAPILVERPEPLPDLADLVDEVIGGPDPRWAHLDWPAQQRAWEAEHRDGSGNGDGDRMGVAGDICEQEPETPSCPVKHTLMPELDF
# Target sequence (Q8WTS1 whole entry, looked up): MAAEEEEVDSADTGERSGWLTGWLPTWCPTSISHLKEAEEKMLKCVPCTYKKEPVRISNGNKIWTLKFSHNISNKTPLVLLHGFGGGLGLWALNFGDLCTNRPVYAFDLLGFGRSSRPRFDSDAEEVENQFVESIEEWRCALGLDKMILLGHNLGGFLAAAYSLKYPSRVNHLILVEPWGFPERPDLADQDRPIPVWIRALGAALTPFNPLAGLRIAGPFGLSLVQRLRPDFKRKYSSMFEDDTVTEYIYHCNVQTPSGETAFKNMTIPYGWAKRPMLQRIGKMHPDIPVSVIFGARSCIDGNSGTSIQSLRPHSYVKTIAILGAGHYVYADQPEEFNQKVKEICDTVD
# Beta2AR agonist = human beta-2 adrenergic receptor agonism by FAP | Am2.2-beta2AR cells, FAP receptor internalization, flow cytometry | AID 504454 | response, % (test concentration not listed) | 340,000 compounds, 0.43% hits | P07550;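 active = response above a set limit, near 3 SD of response in nonfluorescent compounds, cut at about 42% in these data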
# TLR9-MyD88 inh = inhibitors of human TLR9-MyD88 binding | CHO BLA complementation TLR9-MyD88, CCF4 FRET ratio | inhibition, % at 4.98 µM | 340,000 compounds, 0.21% hits | AID 504734;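 active = inhibition above the mean over all tested compounds plus 3 SD, cut at about 21% in these data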
# NOD2-RIPK2 inh = inhibitors of human NOD2-RIPK2 interaction; CHO BLA complementation NOD2-RIPK2, CCF4 ratio; inhibition, % at 4.98 µM; 360,000 compounds, 0.38% hits; AID 624267; in the data active = inhibition above about 21%
# NTR1 ag = NTR1 (human) agonism | activation, % at 20 µM | NTR1-U2OS beta-arrestin-GFP spot imaging, agonist mode | AID 493036 | P30989 | 330,000 compounds, 0.17% hits;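 active = activation at or above 40% of the spot to cytoplasm intensity ratio, with at least 20 cells analyzed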
# TLR4 MyD88 comp = inhibitors of human TLR4-MyD88 binding; O00206+Q99836; HeLa CL3-4 TLR4/MyD88 BLA complementation, FRET ratio; inhibition, % at 8.4 µM; 200,000 compounds, 0.18% hits; AID 861; in the data active = inhibition above about 25%
# ABHD5 PLIN5 conf = confirmation of human ABHD5-PLIN5 interaction inhibitors | inhibition, % at 4 µM | biochemical ABHD5-PLIN5 interaction, luminescence | shares compounds with ABHD5-PLIN5 inh | 2,200 compounds, 67% hits; in the data active = inhibition above about 23%
# HNF4 split-luc = counter-screen for ABHD5-PLIN5 inhibitors: HNF4 split-luciferase. shares compounds with ABHD5-PLIN5 inh. HNF4 dimerization, luminescence, biochemical. inhibition, % at 4 µM. 2,200 compounds, 77% hits;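 active = mean inhibition across replicate wells exceeding the computed hit threshold, cut at about 13% in these data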;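 note: light from luciferase halves that rejoin when HNF4 fusion proteins dimerize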
# Numbers stand for hits; 0 = inactive; - = no result shown.
SMILES,ABHD5-PLIN5 inh,Beta2AR agonist,TLR9-MyD88 inh,NOD2-RIPK2 inh,NTR1 ag,TLR4 MyD88 comp,ABHD5 PLIN5 conf,HNF4 split-luc
COc1ccc(OC)c(NC(=O)CN(Cc2ccc(F)cc2)C2CCCCC2)c1,0,0,0,0,0,-,-,-
COCCn1c(=N)c(C(=O)NCc2ccco2)cc2c(=O)n3ccccc3nc21,25,0,0,0,0,0,0,33
Cn1c(=O)c2c(ncn2CC(=O)N/N=C/C=C/c2ccco2)n(C)c1=O,31,0,0,0,0,-,0,32
CCOC(=O)/C=C1\CN(C(C)c2ccccc2)S(=O)(=O)c2ccccc21 (centres undefined),59,0,0,0,0,-,0,0
Cc1ccc2c(CC(=O)N3CCN(S(=O)(=O)c4ccc5c(c4)OCCO5)CC3)coc2c1,27,0,0,0,0,0,57,-
Cc1ccc(S(=O)(=O)N2C[C@@]3(O)Cn4c(=O)ccc(=O)n4C[C@@]3(OC(=O)NCC3CCCCC3)C2)cc1,37,-,-,0,-,-,58,0
CCCC[C@@H]1CC2=C(C(=O)OC(C)(C)O2)[C@@H](c2ccc(Cl)cc2)O1,0,-,-,0,-,-,-,-
O=C(O)c1ccc(/C=C2\COc3ccccc3C2=O)cc1,32,0,0,0,0,-,84,78
O=S(=O)(Cc1ccccc1)Nc1ccccc1,0,0,0,0,0,-,-,-
CC(=O)OC[C@@H]1CN(Cc2ccccc2)C[C@H](n2cnc3c(Nc4ccccc4)ncnc32)O1,0,-,-,0,-,-,-,-
CCc1sc(C(C2C(=O)CC(C)(C)CC2=O)C2C(=O)CC(C)(C)CC2=O)cc1[N+](=O)[O-],52,0,0,0,0,0,101,98
COc1cc(OC)cc(C(=O)NC(=S)N(Cc2ccccc2)C(C)C)c1,45,0,0,0,0,-,70,0
CN(CCO)C(=O)c1ccc(-c2nn(C)c(=O)c3ccccc23)cc1,0,0,0,0,0,0,-,-
COC(=O)C1=C(C)NC(C)=C(C(=O)OC)C1C(=O)OCC(=O)NC1CCCCC1C (centres undefined),0,-,0,0,-,-,-,-
Cc1nc2nc(-c3ccccc3)cc(=O)n2[nH]1,0,0,0,0,0,0,-,-
Cc1cc(F)cc(-c2cc(C(=O)NCC3CCCCC3)[nH]n2)c1,0,-,-,0,-,-,-,-
CCc1cccc2c(C(=O)CSc3nncn3-c3ccccc3OC)c[nH]c12,24,0,0,0,0,0,0,0
Cc1cccc(C)c1NC(=O)C1(C)CN(S(C)(=O)=O)CC(=O)N1CCc1ccc(O)cc1 (centres undefined),0,-,-,0,-,-,-,-
COc1cc2sc(-c3ccc(S(C)(=O)=O)cc3)c(C(=O)NCc3ccc(C)o3)c2cc1OC,33,0,0,0,0,-,0,20
CCCCC(=O)N(C)c1c(CC)nc2c(OCc3ccccc3C)cccn12,0,-,-,0,-,-,-,-
O=C1C(O)=C(O)C(=O)c2ccccc21,42,97,0,0,0,-,0,67
COc1cccc(-c2cnc3c(NC=O)cc(-c4ccncc4)cn23)c1,0,-,-,0,-,-,-,-
CC(C)c1ccc(N2C=Nc3ccc(C(C)C)cc3C2)cc1,36,0,0,0,0,-,24,0
COc1ccc(-c2coc3c(C(=O)NCc4ccc(OC)c(OC)c4)cccc23)c(C)c1,0,-,-,0,-,-,-,-
N=c1c(C(=O)NCc2ccco2)cc2c(=O)n3ccccc3nc2n1Cc1ccc(Cl)cc1,26,0,0,0,0,0,0,23
SMILES,ABHD5-PLIN5 inh,Beta2AR agonist,TLR9-MyD88 inh,NOD2-RIPK2 inh,NTR1 ag,TLR4 MyD88 comp,ABHD5 PLIN5 conf,HNF4 split-luc
CCOC(=O)C1=C(C)NC(C)=C(C(=O)OCC)C1C(=O)OCC(=O)N(C)C1CCS(=O)(=O)C1 (centres undefined),96,0,0,0,0,0,0,0
Cc1ccc(-c2csc3ncnc(OCC(=O)NC(=O)NCc4ccco4)c23)cc1,31,0,0,0,0,0,0,13
COc1cc(/C=C/C(=O)c2ccc(Cl)s2)cc(OC)c1O,38,0,0,0,0,0,74,38
CCc1ccc(Nc2nnc(SC(C)C(=O)NC3CC3)s2)cc1 (centres undefined),78,0,0,0,0,-,0,0
COc1ccc(/C=C2\COc3ccccc3C2=O)cc1OC,33,0,0,0,0,0,76,71
Cc1ccc(Cn2c(=S)[nH]c3ccc(N4CCOCC4)cc3c2=O)o1,31,0,0,0,0,0,43,91
Oc1cccc(C(O)CNCc2ccc(-c3ccccc3)cc2)c1 (centres undefined),0,0,0,0,0,0,-,-
CC(NC(=O)/C=C/c1ccco1)c1nc2ccccc2n1Cc1ccccc1F (centres undefined),35,0,0,0,0,0,0,0
Cn1nc(C(C)(C)C)cc1C(=O)N1CCCCC1c1cc(C(=O)NCc2ccc(F)cc2)no1 (centres undefined),0,-,-,0,-,-,-,-
Cc1ccc(/C=N\NC(=O)CC(=O)NCCc2ccccc2)cc1,0,0,0,0,0,-,-,-
COc1ccc(/C=C/C(=O)c2ccc(Cl)s2)cc1O,42,0,0,0,0,0,54,43
S=C(c1ccccc1)N1CCN(c2ccccc2)CC1,0,0,0,0,-,-,-,-
COc1cccc(NC(=O)CCc2nnc3ccc(NCc4ccco4)nn23)c1,29,0,0,0,0,-,0,0
O=C(Cn1cc2c(n1)CCCC2)NCc1cccs1,0,0,0,0,0,0,-,-
OC[C@@H]1CN(Cc2ccccc2)C[C@H](n2cnc3c(N4CCN(c5ccccc5)CC4)ncnc32)O1,0,-,-,0,-,-,-,-
O=C(CCl)N1N=C(c2ccco2)CC1c1cccs1 (centres undefined),24,0,0,0,-,0,30,20
Brc1ccc2nc(C3CCCCC3)c(Cc3ccsc3)n2c1,0,-,-,0,-,-,-,-
CNC(=O)OCc1ncn(-c2ccccc2)c1COC(=O)NC,0,-,-,0,-,-,-,-
COc1ccc(NC(=O)C(c2ccncc2)n2c(=O)c(-c3ccccc3)nc3ccccc32)cc1 (centres undefined),0,-,-,0,-,-,-,-
Cc1ccc2nc3c(cc(C(=O)NCc4ccco4)c(=N)n3Cc3ccco3)c(=O)n2c1,33,0,0,0,0,0,0,29
CN(C)CCNC(=O)c1ccc(COc2ccc(Cl)cc2Cl)cc1,27,0,0,0,0,0,0,0
O=C1/C(=C/c2cccnc2)Oc2cc(OS(=O)(=O)c3ccc(Cl)cc3)ccc21,0,0,0,0,0,0,-,-

# Screening data: PubChem BioAssay, several laboratories
